# From PubChem
# AddAB inh – growth inhibition of E. coli expressing H. pylori AddAB, primary screen, AddAB inhibitor project, absorbance | 0.29% of 330,000 active | AID 435030, 2010 | inhibition, % at 11.9 µM; in the data active means inhibition above about 12%;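 further: 0% = vehicle wells of infected cells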
# E coli growth-1 – E. coli V3065 growth inhibition, primary screen, counter-screen for AddAB inhibitor project, absorbance, OD600. 18 h. 0.27% of 330,000 active. inhibition, % at 11.9 µM. AID 449728, 2010;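 active means inhibition above the campaign's mean inhibition across all tested compounds plus 3 SD, cut at about 9.9% in these data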;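 further: uninfected addAB+ strain grown without phage in ampicillin broth; 0% = DMSO wells and 100% = ciprofloxacin 0.95 µg/ml wells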
# Tat transport – E. coli Tat export inhibitors, primary screen, MC4100, TorA-mCherry reporter, fluorescence, single point. inhibition, % at 10 µM. 0.036% of 340,000 active. AID 488895, 2010;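 active means mean replicate inhibition at least 50% and at least half of replicates individually reaching 50%; inconclusive means only one of the two criteria met; inactive means neither criterion met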;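 further: exported cargo escapes ClpAP degradation while cytoplasmic cargo is degraded and loses fluorescence; 0% = median of neutral control wells and 100% = median of NaSCN control wells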
# Calb FLC – C. albicans growth inhibition with fluconazole, primary screen, CaCi-2 strain, Alamar Blue fluorescence; C. albicans CaCi-2 (fluconazole-resistant clinical isolate) + fluconazole, 48 h; growth inhibition, % (no concentration beside the values); 0.57% of 300,000 active;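 active means growth inhibition above about 58% in most replicates, limit read from the data, passing the limit was not always enough; inconclusive means exactly half the replicates above a set limit; inactive means most replicates below a set limit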;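 further: all wells also contain fluconazole at 8 µg/ml as a sub-toxic cotreatment; 0% = median of DMSO wells and 100% = median of geldanamycin control wells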
# E coli growth-2 – E. coli growth inhibition, primary screen, OD600; Escherichia coli growth, 23 h; stronger effect = lower value; OD600 absorbance (no concentration beside the values); 0.21% of 330,000 active;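 active means OD600 absorbance below the run mean of sample wells minus 3.6 SD, in any replicate, cut at about 0.56 in these data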
# phage Ecoli inh – growth loss of phage-infected E. coli, primary screen, RecBCD inhibitor project, absorbance, with phage, HTS. 0.26% of 360,000 active. inhibition, % at 11.9 µM; in the data active means inhibition above about 11%
# AddAB conf – growth loss of phage-infected E. coli expressing H. pylori AddAB, confirmation, AddAB inhibitor project, absorbance, E. coli V3065, T4 phage, triplicate | shares compounds with AddAB inh | inhibition, % at 11.9 µM | AID 488942, 2010 | OD; T4 phage with gene 2 nonsense mutations | 64% of 880 active;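 active means mean inhibition above a set limit taken from the earlier primary screen, cut at about 13% in these data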;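 further: higher means less bacterial growth since AddAB block lets phage replicate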
# RecBCD counter – growth loss of RecBCD+ E. coli with mutant T4 phage, counter-screen for AddAB inhibitor project, absorbance, V66 E. coli; shares compounds with AddAB inh; OD growth; inhibition, % at 11.9 µM; 73% of 880 active; AID 488955, 2010;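 active means mean inhibition above the mean of solvent-only control wells plus 3 SD, cut at about 4% in these data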;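 further: optical density read after an 18 h incubation at 37 °C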
# Bact viability – bacterial viability inhibition counter-screen, confirmation, counter-screen for AddAB inhibitor project, absorbance | shares compounds with AddAB inh | absorbance (AddAB counterscreen) | AID 488956, 2010 | 35% of 880 active | inhibition, % at 11.9 µM; in the data active means inhibition above about 25%
# RecBCD conf – growth loss of phage-infected RecBCD+ E. coli, confirmation, RecBCD inhibitor project, absorbance, E. coli V66, T4 gene 2 phage. shares compounds with phage Ecoli inh. E. coli V66 + T4 2- phage, growth OD. inhibition, % at 11.9 µM. 45% of 890 active. AID 651982, 2013;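 active means mean inhibition over triplicates exceeding the hit threshold derived in the original primary screen, cut at about 11% in these data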
# Ecoli viability – E. coli viability inhibition, counter-screen for RecBCD inhibitor project, absorbance, high throughput. inhibition, % at 11.9 µM. 29% of 890 active. absorbance (OD) growth. AID 651983, 2013. shares compounds with phage Ecoli inh; in the data active means inhibition above about 20%;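 further: E. coli strain V66 grown with compound alone and no phage infection; 0% = bacteria with DMSO vehicle only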
# AddAB counter – growth loss of phage-infected AddAB-carrying E. coli, confirmation, counter-screen for RecBCD inhibitor project, absorbance, E. coli V3065, T4 phage. shares compounds with phage Ecoli inh. E. coli expressing H. pylori AddAB + T4 phage, OD growth; gene 2 mutant T4, recBCD-deleted host. inhibition, % at 11.9 µM. 45% of 890 active;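 active means mean inhibition above the solvent-only control wells' mean plus 3 SD, cut at about 22% in these data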;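 further: higher means less bacterial growth from phage killing when AddAB is blocked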
# Starred values were filed as active, the others as inactive; ? = inconclusive; / = not tested or not shown. An excerpt weighted towards active compounds, which were near 0.9% of everything screened.
SMILES,AddAB inh,E coli growth-1,Tat transport,Calb FLC,E coli growth-2,phage Ecoli inh,AddAB conf,RecBCD counter,Bact viability,RecBCD conf,Ecoli viability,AddAB counter
O=[N+]([O-])c1ccc(SNc2ccccc2)c([N+](=O)[O-])c1,/,/,3.3,/,/,3.0,/,/,/,/,/,/
CCn1cc(C(=O)O)c(=O)c2cc(F)c(N3CCN(C(=S)Nc4ccccc4OC)CC3)cc21,97.5*,99.1*,24.3,-27.9,0.0735*,99.7*,98.5*,99.4*,98.9*,101.6*,102.9*,101.7*
CN(c1ccccc1)c1ccc(C=NN2CCOCC2)cc1,/,/,/,/,0.69,/,/,/,/,/,/,/
COc1ccc(-[n+]2c(C)cc(/C=C3\Sc4ccccc4N3C)cc2C)cc1,26.6*,25.6*,67.4*,-6.5,0.353*,22.4*,/,/,/,20.2*,17.2,47.5*
COc1cccc(-c2c(C(=O)NN=Cc3ccc(C)o3)nnn2-c2nonc2N)c1,/,/,/,/,0.666,/,/,/,/,/,/,/
Oc1c(C(Nc2nc3ccccc3s2)c2ccco2)ccc2cccnc12 (stereo not drawn),19.3*,21.2*,-7.2,?,0.661,14.5*,13.6*,13.3*,12.4,8.4,9.2,16.1
O=C1CCCC2Cc3[nH]c4c(Cl)ccc(Cl)c4c3C3CCN1C23 (stereo not drawn),/,/,/,/,0.645,/,/,/,/,/,/,/
CCCN(CCC)Cc1c(C(=O)NN=C/C(C)=C\c2ccco2)nnn1-c1nonc1N,/,/,/,/,0.661,/,/,/,/,/,/,/
CCn1cc(C(=O)O)c(=O)c2cc(F)c(N3CCN(C(=S)NC(=O)c4ccc(F)cc4)CC3)cc21,97.8*,96.3*,13.0,-0.9,0.063*,99.2*,100.2*,100.4*,102.4*,103.2*,104.0*,105.0*
CO[C@H]1C=CO[C@@]2(C)Oc3c(C)c(O)c4c(O)c(c(C=NN5CCN(C)CC5)c(O)c4c3C2=O)NC(=O)C(C)=CC=C[C@H](C)[C@H](O)[C@@H](C)[C@@H](O)[C@@H](C)[C@H](OC(C)=O)[C@@H]1C,48.7*,41.6*,75.0*,/,/,76.4*,/,/,/,78.2*,90.1*,92.8*
Cc1ccc(/C=C/C(=O)c2cc(Br)ccc2OC(=O)c2ccco2)cc1,0.7,1.6,20.9,0.7,0.718,2.2,/,/,/,/,/,/
CCn1cc(C(=O)NCC2CCCO2)c(=O)c2cc(F)c(N3CCN(C)CC3)cc21 (stereo not drawn),2.0,1.7,-2.6,0.7,0.736,2.8,/,/,/,/,/,/
O=C(NN=C/C=C/c1ccco1)C1COc2ccccc2O1 (stereo not drawn),/,/,/,/,0.631,/,/,/,/,/,/,/
COC(=O)c1c(C)n(-c2ccc(C)cc2)c2ccc(O)cc12,1.5,0.8,4.0,69.5,0.733,0.6,/,/,/,/,/,/
CCCCC(=O)NC(c1ccc(Cl)cc1)c1ccc2cccnc2c1O (stereo not drawn),31.5*,30.2*,-5.0,97.0*,/,19.8*,29.2*,22.1*,23.2,11.6*,14.4,33.4*
[N-]=[N+]=CC(=O)c1ccnc(C(=O)C=[N+]=[N-])c1,30.9*,37.7*,5.6,/,0.556*,18.4*,56.7*,22.3*,42.6*,20.0*,21.3*,48.9*
ON=C1CCCc2ccc3ccccc3c21,/,/,/,/,0.703,/,/,/,/,/,/,/
CC1CN(C(C)CO)C(=O)c2cc(NS(=O)(=O)c3ccc(Cl)cc3)ccc2OC1CN(C)Cc1ccncc1 (stereo not drawn),/,/,/,/,0.71,/,/,/,/,/,/,/
CC(C)OC(=O)c1ccc(NC(=O)CSc2nc3ncccc3[nH]2)cc1,11.3,6.5,-30.2,38.6,0.59,11.0*,/,/,/,4.7,7.2,3.8
CCCCCOc1ccc(CN2CCOCC2)cc1Cl,-0.3,0.4,1.1,-37.1,0.648,2.6,/,/,/,/,/,/
C=CC1=C(C(=O)O)N2C(=O)[C@@H](NC(=O)/C(=N\O)c3csc(N)n3)[C@H]2SC1 (stereo in doubt),98.6*,99.0*,-0.9,-6.0,/,99.1*,102.9*,101.3*,102.7*,104.5*,106.0*,105.2*
CC(C(=O)NCc1ccc(S(C)(=O)=O)cc1)C1C[C@@]1(C)C(NC(=O)OCc1ccccc1)c1ccccc1 (stereo partly drawn),/,/,/,/,0.706,/,/,/,/,/,/,/
CC(=O)O[C@]1(C(C)=O)CCC2C3C=C(C)C4=CC(=O)CCC4C3CC[C@@]21C (stereo partly drawn),/,/,/,/,0.647,/,/,/,/,/,/,/
O=C1c2ccccc2NC(c2ccc(-c3ccc(Br)cc3)o2)N1O (stereo not drawn),24.4*,23.7*,-25.9,102.0*,0.621,23.3*,18.6*,18.1*,16.7,14.3*,14.1,14.9
Cc1cc(Cl)c2ccc3ccccc3c2n1,0.3,-0.4,-1.8,27.3,0.69,2.5,/,/,/,/,/,/
CC(C)C(=O)NC(c1cccc([N+](=O)[O-])c1)c1ccc2cccnc2c1O (stereo not drawn),18.2*,22.8*,-0.9,6.5,0.6,23.0*,27.0*,21.8*,21.9,16.4*,20.9*,27.6*
CC1CN(C(C)CO)C(=O)c2cc(NC(=O)CCC(F)(F)F)ccc2OC1CN(C)S(C)(=O)=O (stereo not drawn),/,/,/,/,0.664,/,/,/,/,/,/,/
C=C1c2cccc(O)c2C(=O)C2C(=O)[C@]3(O)C(=O)C(C(N)=O)C(=O)[C@@H](N(C)C)[C@@H]3[C@@H](O)[C@H]12 (stereo partly drawn),99.8*,102.0*,145.0*,/,/,99.1*,101.2*,100.5*,99.2*,103.0*,104.6*,103.8*
CCn1cc(C(=O)NCc2cccnc2)c(=O)c2cc(F)c(N3CCN(C(=O)c4ccco4)CC3)cc21,95.3*,93.9*,10.3,20.7,0.051*,20.9*,97.6*,10.4*,99.0*,12.9*,14.0,102.9*
OCC1OC(n2cnc3c(=S)nc[nH]c32)CC1O (stereo not drawn),/,/,5.9,/,0.71,17.9*,/,/,/,1.1,-1.5,-1.6
